Screening data (PubChem)
Arbovirus inh = arbovirus infection inhibition; inhibition, % at 10 µM; actives 0.37% (n = 200,000); arbovirus infection cell-based antiviral screen; in the data active = inhibition above about 30%
ROMK primary = human ROMK K+ channel modulation, primary screen | P48048 | Tet-inducible ROMK, thallium flux fluorescence; actives lie on both sides | B-score at 10 µM | actives 2% (n = 130,000) | AID 1918;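 active = signal ratio slope over the read window, or its plate-corrected B-score, at least 3 SD from the plate mean, either direction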;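 note: B-score of the F/F0 ratio slope over 7 to 12 s after thallium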
Target sequence (P48048 whole entry, looked up): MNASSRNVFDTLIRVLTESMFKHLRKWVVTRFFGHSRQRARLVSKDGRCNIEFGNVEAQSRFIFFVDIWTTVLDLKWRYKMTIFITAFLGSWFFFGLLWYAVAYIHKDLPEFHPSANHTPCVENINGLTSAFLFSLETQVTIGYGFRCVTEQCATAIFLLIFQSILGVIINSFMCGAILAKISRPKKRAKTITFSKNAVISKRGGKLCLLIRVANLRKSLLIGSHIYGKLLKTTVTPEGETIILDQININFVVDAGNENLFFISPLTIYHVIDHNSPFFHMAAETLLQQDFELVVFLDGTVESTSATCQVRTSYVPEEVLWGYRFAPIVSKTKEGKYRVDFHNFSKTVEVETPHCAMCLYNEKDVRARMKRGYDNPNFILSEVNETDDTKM
Cl transport mod = modulators of human KCC2 chloride dependent transport | KCC2 cells, thallium flux FluoZin-2 fluorescence | Q9H2X9 | actives 2.2% (n = 190,000) | B-score of Tl+ flux slope (higher = more flux/activation; lower = inhibition) at 10 µM;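 active = thallium flux slope and its plate-corrected score both differing from the plate sample mean at a set confidence after two filtering rounds, in either direction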;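 note: slope of fluorescence scaled to starting intensity during 10 to 20 s after thallium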
HSV augment = HSV replication enhancement | HSV replication augmentation in cells, fold increase | actives 0.005% (n = 220,000) | maximum fold increase | AID 1956; in the data active = maximum fold increase above about 1.5; inconclusive = no clear call, values can overlap the other calls; tested in PC3 cells
Measles CPE = protection of cells from measles virus; Measles virus-infected cells, CPE protection, absorbance; protection (pct of control), % at 4 µM; actives 1.5% (n = 140,000); in the data active = protection mostly above about 24%, no sharp cut-off; inactive = mostly below about 26%
An asterisk follows results filed as active; i = inactive; ? = inconclusive; nt = no result given. Shown are actives, neighbours in structure and some others; about 4% of the full set was active somewhere.

SMILES | Arbovirus inh | ROMK primary | Cl transport mod | HSV augment | Measles CPE
C#CCOCCOCCOCCNc1nc(N2CCN(C(=O)C([C@@H](C)CC)n3cc(C(N)COC(=O)C(F)(F)F)nn3)CC2)nc(N2CCN(C(=O)C([C@@H](C)CC)n3cc(C(N)CC(C)C)nn3)CC2)n1 (some centres undefined) | nt | nt | nt | i | nt
CCN(CC)C(=O)C1=C(C)Nc2nnnn2C1c1cccnc1 (centres undefined) | 0 | nt | 0.24 | i | 29*
CCOC1(/N=C(\C)NS(=O)(=O)c2ccc(Cl)cc2)C(C)=CC(=O)C=C1C | -7 | -0.011 | -0.028 | i | nt
CC1(C)Oc2ccc(C(=O)N3CCc4ccccc43)cc2N(CC(=O)N2CCCC2)C1=O | 11 | 3.8* | nt | i | 4
OC(CNCCC(c1ccccc1)c1ccccc1)COc1ccccc1 (centres undefined) | -31 | -2.4 | 0.91 | i | nt
Cc1ccc(SCCNC(=O)/C=C/c2ccc(Cl)cc2)cc1 | 8 | 0.11 | -0.61 | i | 6
COc1ccc(CN2CCC(=O)NC2=O)cc1 | 3 | -0.31 | 0.038 | i | 11
Cc1ccc(S(=O)(=O)Cn2nnnc2C(C)N2CCN(C(=O)c3ccco3)CC2)cc1 (centres undefined) | -6 | nt | 0.55 | i | 56*
CCc1ccc(NC(=S)N2CCNC(=O)C2CC(=O)OC)cc1 (centres undefined) | 10 | -0.42 | 0.11 | i | nt
C[N+]1(C)CC2([N+](=O)[O-])CC=C(Oc3ccccc3)C([N+](=O)[O-])(C2)C1 (centres undefined) | 7 | 0.00053 | -0.42 | i | 19
O=C(CCN1C(=O)c2cccc3cccc(c23)C1=O)Nc1ccccc1 | 3 | 0.67 | -0.66 | i | nt
O=C(O)CCNC(=O)CCCn1nnc2ccccc2c1=O | nt | 0.48 | 0.2 | i | nt
COc1ccccc1C(=O)NCC1CCN(c2ccc(S(=O)(=O)N3CCOCC3)cc2)CC1 | 45* | 0.79 | 1.3 | i | 15
O=C(NNCC(O)COc1ccccc1)c1ccccc1 (centres undefined) | -5 | -0.036 | 0.2 | i | 49*
COc1ccc(C(c2nnnn2CCc2ccccc2)N2CCN(C3CCCC3)CC2)cc1 (centres undefined) | -25 | nt | -0.47 | i | 6
CC(Oc1ccc(Cl)cc1Cl)C(=O)NC(=S)N1CCc2ccccc21 (centres undefined) | -30 | nt | 44* | i | 4
CC1CCN(C(c2cccs2)c2nnnn2Cc2ccccc2)CC1 (centres undefined) | -1 | -1.4 | -1.6 | i | 10
O=c1[nH]n2c(=O)c3c([nH]c2c1N=Nc1cccc(Cl)c1)CCCC3 | 40* | 0.12 | -1.8 | i | 25
COc1ccc(/C(C)=N/NC(=O)c2ccc(CSc3cccc4cccnc34)cc2)cc1OC | 2 | nt | -1.6 | i | 70*
O=C(NN=C1c2ccccc2-c2ccccc21)c1cccc(Br)c1 | -17 | nt | 60* | i | 8
N=C1/C(=C/c2cccs2)C(=O)N=C2SN=C(SCc3ccccc3)N12 | 35* | nt | 32* | i | 28
COc1ccc(N(CC(=O)Nc2cccc(C)c2C)S(=O)(=O)c2c(C)[nH]c(=O)[nH]c2=O)cc1 | nt | 1.2 | -0.11 | i | nt
CCCN(Cc1ccccc1)C(=S)NC(=O)c1ccccc1[N+](=O)[O-] | -5 | 4.5* | 70* | i | nt
Cc1cc(N2C(=O)C(O)=C(C(=O)c3ccco3)C2c2ccc(O)cc2)no1 (centres undefined) | 4 | nt | -0.24 | nt | 27
Clc1ccc(SCc2cn3ccsc3n2)cc1 | -10 | -2.5 | nt | i | 57*
SMILES | Arbovirus inh | ROMK primary | Cl transport mod | HSV augment | Measles CPE
CC1=C(C(=O)OCc2ccccc2)C(c2ccc(C#N)cc2)NC(=O)N1CCCC(=O)O (centres undefined) | 1 | 0.58 | -0.2 | i | 31*
COc1ccc(Cn2c(C3CC3)nc3ccc(NC(=O)c4ccco4)cc3c2=O)cc1 | -6 | nt | nt | i | 36*
N#C/C(=N\Nc1ccc(Cl)cc1)C(=O)c1ccccc1 | -20 | 2.8* | -3.5* | i | 25
CC(=O)Nc1cccc(NC(=O)CSc2ncc(-c3ccc(Cl)cc3)n2Cc2ccco2)c1 | -33 | -4.6* | -0.85 | i | 13
CC(C)Nc1nnc(SCC(=O)NCc2ccc3c(c2)OCO3)s1 | 9 | -0.061 | 1.8 | i | nt
Cc1ccc(NC(=S)N(CCCN2CCOCC2)Cc2cccnc2)cc1C | 16 | -0.3 | -0.41 | i | nt
COc1ccccc1C(=O)C1CCCN(C(=O)c2ccccn2)C1 (centres undefined) | 3 | 0.96 | nt | i | nt
COc1ccccc1-n1cc([C@@H]2C[C@H]3CN(c4ccccc4)C(=O)[C@]34CCCN24)cn1 | -13 | -2.2 | -3 | i | nt
COc1ccccc1CNc1cc(CSc2ccc(Cl)cc2)nc(C)n1 | 17 | -1.2 | nt | i | 0
CCN(c1ccccc1)S(=O)(=O)c1ccc(NC(=S)NC(=O)c2cccs2)cc1 | 3 | nt | 16* | i | 12
CCN(CC)CCCNC(=O)c1cc2c(=O)n(C)c3ccccc3c2n1C | 3 | nt | nt | i | 4
CCCCNC(=S)NC(=O)c1ccc(Cl)cc1Cl | 6 | nt | 5.3* | i | 20
C=CCn1c(CNC(=O)c2cccs2)nnc1SCc1ccc(Cl)cc1Cl | 63* | nt | -2 | i | 27
CCOc1ccc(N/C=C\C(=O)c2ccc3c(c2)OCO3)cc1 | -16 | nt | 1.1 | i | 42*
CCCN(CCC)C(=O)C1CC(=O)OC12CCCCC2 (centres undefined) | 6 | 0.093 | 0.11 | i | nt
O=C(O)c1ccccc1Nc1cccc(C(F)(F)F)c1 | 38* | nt | 1 | nt | 32
CCNC(=O)Nc1nc2ccccc2s1 | 6 | 0.1 | -0.14 | i | nt
Cc1sc2nc(CN3CCN(c4ccc(O)cc4)CC3)[nH]c(=O)c2c1C | nt | nt | 0.045 | i | nt
Cc1[nH]n(-c2ccc([N+](=O)[O-])cc2)c(=O)c1C=NCC1CCCO1 (centres undefined) | -16 | 0.2 | -1.4 | i | nt
N#C/C(=C/c1ccc(-c2ccccc2)o1)c1nc(-c2cccs2)cs1 | 2 | -5.3* | -1 | ? | 19
CSc1cccc(NC(=S)N2CCCN(Cc3ccccc3F)C2)c1 | -3 | -0.5 | 1.3 | i | nt
C/C(=C\C(=O)c1ccc(C)o1)Nc1ccc2c(c1)OCO2 | -14 | nt | -0.91 | i | 4
CCc1nnc(NS(=O)(=O)c2ccc(NC(=O)COc3ccc4ccccc4c3)cc2)s1 | 42* | 1.5 | -0.64 | i | nt
COc1ccc(Cl)cc1C(=O)NNC(=O)c1cccc(S(=O)(=O)N(C)C)c1 | 1 | nt | 0.57 | i | 73*
CCc1n[n+](CC(=O)c2ccccc2)c(N)s1 | -5 | -0.12 | 0.4 | i | nt
Nc1ccc(N2CCCCC2)c(S(=O)(=O)Nc2ccccc2Cl)c1 | nt | nt | -0.18 | i | nt
Cc1ccc(-c2nc3cccnc3s2)cc1NS(=O)(=O)c1ccc2c(c1)OCCO2 | -14 | nt | -0.37 | i | 3
CC1CCCC(NC(=S)NC(=O)c2ccccc2Br)C1C (centres undefined) | -12 | 0.073 | 23* | i | 6
O=C(NCCCNCc1ccccc1)c1ccncc1 | 1 | 1.7 | -0.47 | i | 40*
